Among the data in PubChem BioAssay AID720706 (Broad Institute, 2013) are GFP signal change (wild-type ribosome), OD600 change and RFP signal change values, retold here.

Structures are written as SMILES. The campaign covered roughly 350,000 compounds. About 5,500 (1.6%) were called active.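 Rule for the calls: active = significant combined selectivity score with lowered wild-type GFP, culture density cut under 30%, mutant RFP and density less affected; inactive = any of these conditions unmet.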 The sample as a whole holds a higher share of actives than the screen did.

The assay in a line: GFP drop in mixed WT/humanized-ribosome E. coli culture – GFP/RFP fluorescence, OD600, single point, bacterial rRNA inhibitor project, primary screen (AID 720706). The note with it: E. coli WT GFP vs humanized-ribosome RFP mutants, 24 h; GFP signal change (wild-type ribosome): stronger effect = lower value, DMSO median 0, no signal -100; OD600 change: measured here: OD600 growth, DMSO median 0, no signal -100; RFP signal change: measured here: RFP humanized mutant strains, DMSO median 0, no signal -100, concentration not given here.
For the compound `C[C@@H]1CC=CC[C@@H](c2ccccc2)NC(=O)[C@@H](Cc2ccccc2)N(C)C(=O)c2ccccc2O1` (mixture of isomers), the GFP signal change (wild-type ribosome) is -3.7% (inactive), the OD600 change worked out at -8.18% and the RFP signal change was -0.954%.

With `CCCNC(=O)N1CC2(C1)[C@H](c1ccccc1)[C@@H](CO)N2C(=O)C1CC1`, the GFP signal change (wild-type ribosome) is 2.01% (inactive), the OD600 change is 4.92% and the RFP signal change was found to be -0.981%.

Turning to `C=CCn1c(CCc2ccc(OC(C)C)cc2)n[nH]c1=S`, the GFP signal change (wild-type ribosome) is -0.285% (inactive), the OD600 change was -0.525% and the RFP signal change was 1.11%.

As for `O=C(C[C@@H]1CC[C@@H](NC(=O)Nc2ccc(F)cc2)[C@H](CO)O1)NCCN1CCCC1`, the GFP signal change (wild-type ribosome) is 0.52% (inactive), the OD600 change came out at 4.7% and the RFP signal change is -1.57%.

On to `COc1cccc(CN2CC3(CN(Cc4ccccn4)C3)c3c([nH]c4cc(OC)ccc34)[C@@H]2CO)c1`, for which the GFP signal change (wild-type ribosome) is 0.969% (inactive), the OD600 change was 8.73% and the RFP signal change came to 5.99%.

Regarding `Cc1ccc(-n2c(C)cc(C(=O)CN3C(=O)C(=O)N(C4CCCC4)C3=O)c2C)cc1`, the GFP signal change (wild-type ribosome) is -12.3% (inactive), the OD600 change was -20.5% and the RFP signal change was found to be 24%.

Take `Cc1ccc(S(=O)(=O)N(C)C[C@@H]2Oc3ccc(NS(=O)(=O)c4cn(C)cn4)cc3C(=O)N([C@@H](C)CO)C[C@H]2C)cc1`: the GFP signal change (wild-type ribosome) is 0.239% (inactive), the OD600 change is -1.14% and the RFP signal change is 0.319%.

On to `O=C(C1CCCC1)N1CC(=O)N2[C@@H](CO)[C@H](c3ccc(C#CC4CCCC4)cc3)[C@@H]2C1`, for which the GFP signal change (wild-type ribosome) is -40.8% (inactive), the OD600 change was -65.7% and the RFP signal change is 1.78%.

Take `CCN(CC)C(=O)c1nc[nH]c1C(=O)N(C)Cc1ccccc1`: the GFP signal change (wild-type ribosome) was 31.5% (inactive), the OD600 change stood at 17.4% and the RFP signal change was 2.93%.

For `O=C(NCC[C@H]1CC[C@@H](NC(=O)c2cnccn2)[C@H](CO)O1)Nc1ccc(Cl)cc1`, the GFP signal change (wild-type ribosome) was -40.4% (inactive), the OD600 change is -66.2% and the RFP signal change was 9.29%.

In the case of `N#C[C@@H]1[C@H](c2ccccc2)[C@H](CO)N1C(=O)CN1CCOCC1`, the GFP signal change (wild-type ribosome) was 13.7% (inactive), the OD600 change was 21.2% and the RFP signal change was 0.395%.

For the compound `COc1cccc(C#Cc2ccc([C@@H]3[C@H]4CN(C(=O)Cc5ccccc5)CC(=O)N4[C@H]3CO)cc2)c1`, the GFP signal change (wild-type ribosome) is -5.04% (inactive), the OD600 change amounted to -9.42% and the RFP signal change was 27.5%.

For the compound `COc1ccccc1C1CCN(C(=S)Nc2ccc(Br)cc2)CC1`, the GFP signal change (wild-type ribosome) was -36.8% (active), the OD600 change is -23.8% and the RFP signal change is -10.2%.

For `COCC#Cc1ccc([C@@H]2[C@@H](CO)N3C(=O)CN(C(=O)Nc4cc(F)ccc4F)C[C@@H]23)cc1`, the GFP signal change (wild-type ribosome) is -10.5% (inactive), the OD600 change was found to be -5.07% and the RFP signal change is 3.1%.

Turning to `C[C@H]1CN([C@@H](C)CO)C(=O)c2cc(NS(C)(=O)=O)ccc2O[C@@H]1CN(C)S(=O)(=O)c1ccc(Cl)cc1`, the GFP signal change (wild-type ribosome) is 2.05% (inactive), the OD600 change was determined as 0.615% and the RFP signal change came out at 0.846%.

Consider `Cc1ccc(-c2ccc([C@H]3[C@H]4CN(S(=O)(=O)c5cccc(F)c5)CC(=O)N4[C@H]3CO)cc2)cc1`, for which the GFP signal change (wild-type ribosome) is 1.77% (inactive), the OD600 change turned out to be 8.11% and the RFP signal change is -0.692%.

On to `CCc1c(C)c2ccc(OC3CCCCC3=O)cc2oc1=O` (stereo not given), for which the GFP signal change (wild-type ribosome) was 1.77% (inactive), the OD600 change was -3.25% and the RFP signal change is 1.07%.

For `C[C@H]1CN([C@@H](C)CO)C(=O)Cc2cc(NC(=O)NC3CCCCC3)ccc2O[C@@H]1CN(C)Cc1ccc(Oc2ccccc2)cc1`, the GFP signal change (wild-type ribosome) is 1.65% (inactive), the OD600 change is 0.966% and the RFP signal change is -0.931%.

Turning to `CCC(=O)N1CC(=O)N2[C@H](CO)[C@@H](c3ccc(-c4ccc(C(=O)N(C)C)cc4)cc3)[C@H]2C1`, the GFP signal change (wild-type ribosome) was 4.58% (inactive), the OD600 change was determined as 2.18% and the RFP signal change is -2.34%.

For the compound `CN1C[C@@H]2[C@H](c3ccccc31)[C@@H](CO)N2C(=O)Nc1ccccc1`, the GFP signal change (wild-type ribosome) is -1.61% (inactive), the OD600 change was -4.19% and the RFP signal change was -0.289%.

As for `CN(c1ccc(O)cc1)c1nc(-c2cccnc2)cs1`, the GFP signal change (wild-type ribosome) was -12.4% (inactive), the OD600 change was -11.5% and the RFP signal change was -4.17%.

With `CCCNC(=O)N(C)C[C@@H]1Oc2ncc(C#CCc3ccccc3)cc2C(=O)N([C@@H](C)CO)C[C@H]1C`, the GFP signal change (wild-type ribosome) is 2.5% (inactive), the OD600 change amounted to -2.83% and the RFP signal change was -0.346%.

`CC(NC(=O)c1ccccc1)C(=O)OCC(=O)Nc1cccc(S(=O)(=O)N2CCCC2)c1` (stereo not given): the GFP signal change (wild-type ribosome) was -2.56% (inactive), the OD600 change was 4.84% and the RFP signal change was -0.0785%.

Turning to `Cc1cc(Nc2ccc(Br)cc2)nc2ccccc12`, the GFP signal change (wild-type ribosome) is -50.8% (active), the OD600 change was -41% and the RFP signal change worked out at -13.6%.

With `C[C@@H]1CN([C@@H](C)CO)C(=O)c2cc(N(C)C)ccc2O[C@@H](C)CCCCO[C@@H]1CN(C)C(=O)CCC(F)(F)F`, the GFP signal change (wild-type ribosome) is -1.52% (inactive), the OD600 change is -0.235% and the RFP signal change was determined as 1.42%.

In the case of `COc1cc(CN2CC3(CN(S(=O)(=O)c4cccs4)C3)c3c(n(C)c4cc(OC)ccc34)[C@H]2CO)cc(OC)c1`, the GFP signal change (wild-type ribosome) was 4.45% (inactive), the OD600 change came out at -5.95% and the RFP signal change is -2.78%.

As for `NC(=O)c1ccc(CN2CCC(Cc3ccccc3)CC2)cc1`, the GFP signal change (wild-type ribosome) is 20.9% (inactive), the OD600 change is 10.4% and the RFP signal change is 1.24%.

For `CCOc1ccc2sc(NS(=O)(=O)c3ccc(N)cc3)nc2c1`, the GFP signal change (wild-type ribosome) was -24.1% (active), the OD600 change is -5.58% and the RFP signal change stood at -5%.

With `C[C@H](CO)N1C[C@H](C)[C@H](CN(C)C(=O)C2CC2)Oc2ncc(C#Cc3ccccc3)cc2C1=O`, the GFP signal change (wild-type ribosome) was -0.859% (inactive), the OD600 change amounted to 2.9% and the RFP signal change was -0.79%.

Take `CC(C)CNc1ncnc2c1cnn2Cc1ccc(Cl)cc1`: the GFP signal change (wild-type ribosome) was -36.1% (active), the OD600 change is -17.1% and the RFP signal change was -0.858%.

For `CCN(CC)C(=O)C(=O)Nc1cccc(Br)c1`, the GFP signal change (wild-type ribosome) was 2.19% (inactive), the OD600 change is 1.55% and the RFP signal change was -1.36%.

Consider `O=C(O)c1ccccc1-c1ccccc1C(=O)NCCc1ccccc1`, for which the GFP signal change (wild-type ribosome) is 7.6% (inactive), the OD600 change was 2.74% and the RFP signal change is 2.49%.

`O=C(NCC[C@@H]1CC[C@@H](NC(=O)c2ccccc2F)[C@H](CO)O1)c1ccc2c(c1)OCO2`: the GFP signal change (wild-type ribosome) is 0.211% (inactive), the OD600 change is 0.175% and the RFP signal change was -1.31%.

Regarding `Cc1nc2nc[nH]n2c(=O)c1C/C=C/c1ccccc1`, the GFP signal change (wild-type ribosome) was -22.4% (active), the OD600 change was 1.36% and the RFP signal change stood at -5.82%.

For the compound `CC(=O)Nc1ccc2c(c1)CC(=O)N(C)C[C@H](C)[C@H](CN(C)S(C)(=O)=O)O2`, the GFP signal change (wild-type ribosome) was 0.68% (inactive), the OD600 change was 1.91% and the RFP signal change is 0.168%.

Consider `C[C@H](CO)N1C[C@H](C)[C@H](CN(C)Cc2ccncc2)Oc2ccc(NC(=O)Nc3ccc(F)cc3)cc2C1=O`, for which the GFP signal change (wild-type ribosome) was 0.717% (inactive), the OD600 change was -2.2% and the RFP signal change is -2.45%.

As for `Cc1ccc(NC(=O)COC(=O)C2C3CC4OC(=O)C2C4C3)cc1Cl` (stereo not given), the GFP signal change (wild-type ribosome) is -1.3% (inactive), the OD600 change was -3.04% and the RFP signal change worked out at -5.78%.

On to `O=C(O)CSCC(=O)Nc1ccc(C(F)(F)F)cc1`, for which the GFP signal change (wild-type ribosome) is 9.65% (inactive), the OD600 change is 10.9% and the RFP signal change came to 3.37%.

Take `Cc1cccc(NC(=O)c2nc(S(=O)(=O)Cc3ccccc3)ncc2Cl)c1`: the GFP signal change (wild-type ribosome) is -14.7% (active), the OD600 change was 11% and the RFP signal change was determined as -6.12%.

Regarding `CCOc1ccc(-c2nc(N)ncc2-c2ccccc2OC)c(O)c1`, the GFP signal change (wild-type ribosome) was -28.9% (active), the OD600 change was determined as -3.55% and the RFP signal change came out at -5.66%.
